Records with an inconclusive call do not appear. Values without a mark were called inactive. Calls of active or inactive are those of the source. Calls come from the whole dose curve; as a rule, active = well fitted cell-killing curve with a large enough effect in the repeat runs; inconclusive = weak or mixed curves, or effect the other way; inactive = flat fitted curve, though single readings scatter.
experiment: qHTS assay to identify small molecule agonists of the TGF-beta/Smad signaling pathway - cell viability counter screen (AID 1346829); details: SBE-bla HEK293T viability, CellTiter-Glo luminescence, 5 h; series mostly up to 76.8 µM; note: top concentration of the series differs between compounds; nearly all actives have a fitted effect of over 45% in size
Source text: National Center for Advancing Translational Sciences [NCATS]
NIH Chemical Genomics Center [NCGC]
U.S. Environmental Protection Agency [EPA]
National Institutes of Environmental Health Sciences [NIEHS]
National Toxicology Program [NTP]
U.S. Food and Drug Administration [FDA]
Transforming growth factor beta (TGF-beta) superfamily consists of a large number of structurally related dimeric proteins that act as hormones or local mediators in regulating a wide range of biological functions. This superfamily includes TGF-betas themselves, the bone morphogenetic proteins (BMPs) and the activins. These ligands induce oligomerization of serine/threonine receptor kinases and phosphorylate the cytoplasmic signaling molecules of Smad protein family. CellSensor SBE-bla HEK 293T cell line (Life Technologies, Carlsbad, CA), responsive to TGF-beta was used to screen Tox21 10K compound library for identification of agonists/antagonists of the Smad signaling pathway. This cell line contains a beta-lactamase reporter gene under control of the Smad binding element (SBE) stably integrated into HEK 293T cells. Also cytotoxicity of the compounds was tested in parallel by measuring the cell viability using CellTiter-Glo assay system in the same wells.
Tox21 Assay Protocol Summary:
SBE-bla HEK 293T cells were dispensed at 4,000/well in 6 uL of assay medium into black wall/clear-bottom 1536-well plates using a Multidrop Combi (ThermoFisher Scientific, Waltham, MA) dispenser. After the assay plates were incubated at 37 C and 5% CO2 for an overnight, 23 nL of compounds dissolved in DMSO, positive controls or DMSO only was transferred to the assay plate by a Pintool station (Kalypsys, San Diego, CA). The assay plates were incubated at 37 C and 5% CO2 for 5 hr. One uL of LiveBLAzer B/G FRET substrate (Life Technologies) was added using a Flying Reagent Dispenser (FRD, Aurora Discovery, San Diego, CA) and the plates were incubated at room temperature for 2 hr. Fluorescence intensity (405 nm excitation, 460 nm and 530 nm emissions) was measured using an Envision plate reader (PerkinElmer, Shelton, CT). For cytotoxicity read, 4 uL of CellTiter-Glo reagent (Promega Corporation, Madison, WI) was added to each well of the assay plates using FRD. After 30min incubation at room temperature, the luminescence intensity was measured using ViewLux plate reader (PerkinElmer).
% is set by controls: 0 for no effect and ±100 for the full control effect.

| Structure (SMILES) | outcome | activity change, negative = cytotoxicity |
| --- | --- | --- |
| C=CCOC(=O)/C=C\C(=O)OCC=C | inactive | – |
| Cc1cc(O)c(C(C)C)cc1Cl | inactive | – |
| Cc1nc2ccccn2c(=O)c1CCN1CCC(C(=O)c2ccc(F)cc2)CC1 | inactive | – |
| CCCOCCOCCO | inactive | – |
| CCCCCCCCCCCC[N+](C)(C)CC(=O)[O-] | inactive | – |
| CC(=O)Oc1ccc2c(c1)CC[C@@H]1[C@@H]2CC[C@]2(C)[C@@H](O)CC[C@@H]12 | inactive | – |
| CC(=O)OCC(=O)[C@H]1CC[C@H]2[C@@H]3CCC4=CC(=O)CC[C@]4(C)[C@H]3CC[C@]12C | inactive | – |
| COc1ccc([C@@H]2Sc3ccccc3NC(=O)[C@@H]2O)cc1 | inactive | – |
| CC(C)(C)C(=O)O | inactive | – |
| C=CCCCCCCCCCCCCCCCC | – | 3.28% [at 6.97 µM] |
| CN1CCN(c2c(F)cc3c(=O)c(C(=O)O)cn4c3c2OCN4C)CC1 | – | -7.56% [at 15.8 µM] |
| CC(COc1ccc(C(C)(C)C)cc1)OS(=O)OCCCl (stereo not given) | inactive | – |
| CCC(C)=O | inactive | – |
| CCCCCCCC/C=C\CCCCCCCC(=O)OC | inactive | – |
| CC1=C(/C=C/C(C)=C\C=C\C(C)=C\C(=O)O)C(C)(C)CCC1 | inactive | – |
| CC(C)(CCl)c1ccccc1 | inactive | – |
| CCC(C(=O)OCCOCCN(CC)CC)c1ccccc1 (stereo not given) | inactive | – |
| O=C(N/N=C/c1ccc([N+](=O)[O-])o1)c1ccc(O)cc1 | inactive | – |
| O=C(N[C@@H](c1ccccc1)[C@@H]1CCCCN1)c1cccc(C(F)(F)F)c1Cl | inactive | – |
| CCN(Cc1cccc(S(=O)(=O)O)c1)c1ccc(C(=C2C=CC(=[N+](CC)Cc3cccc(S(=O)(=O)[O-])c3)C=C2)c2ccccc2)cc1 | inactive | – |

| Structure (SMILES) | outcome | activity change, negative = cytotoxicity |
| --- | --- | --- |
| COCCOC(=O)C1=C(C)NC(C)=C(C(=O)OC/C=C/c2ccccc2)C1c1cccc([N+](=O)[O-])c1 (stereo not given) | inactive | – |
| Cc1ccnc2ccccc12 | inactive | – |
| O=C1NCCN1 | inactive | – |
| CC1(C)O[C@@H]2C[C@H]3[C@@H]4CCC5=CC(=O)C=C[C@]5(C)[C@H]4[C@@H](O)C[C@]3(C)[C@]2(C(=O)CO)O1 | inactive | – |
| O=C(O)c1ccccc1NCCc1ccccc1 | inactive | – |
| Cc1ccc(Nc2nccc(N(C)c3ccc4c(C)n(C)nc4c3)n2)cc1S(N)(=O)=O | inactive | – |
| CCCCN(CCCC)C(=S)SSC(=S)N(CCCC)CCCC | inactive | – |
| [O]=[Bi] | – | -9.02% [at 6.97 µM] |
| COC(=O)c1cc(S(N)(=O)=O)ccc1OC | inactive | – |
| O=C(O)c1c(O)c(-c2ccccc2)nc2ccccc12 | inactive | – |
| OC/C(Br)=C(\Br)CO | inactive | – |
| CC(=O)Nc1ccc(N)cc1 | inactive | – |
| CC1CN(c2cc3c(cc2F)c(=O)c(C(=O)O)cn3-c2ccc(F)cc2F)CCN1 (stereo not given) | – | 5.65% [at 6.97 µM] |
| O=C(CCCN1CCN(c2ccc(F)cc2)CC1)NC1c2ccccc2CSc2ccccc21 (stereo not given) | inactive | – |
| CC(CCc1ccc2c(c1)OCO2)NN (stereo not given) | inactive | – |
| CC1CC(=O)NN=C1c1ccc(NCC(C)(C)NCC(O)COc2cc(Cl)ccc2C#N)cc1 (stereo not given) | inactive | – |
| Brc1cc(-c2ccc(Br)c(Br)c2Br)cc(Br)c1Br | inactive | – |
| Cc1ccc(S(=O)(=O)NC2CCCCC2)cc1 | inactive | – |
| CCCCC(CC)CNCC(CC)CCCC (stereo not given) | inactive | – |
| CCn1nc(C)c2c1C(=O)NCC(c1ccc(O)cc1)=N2 | inactive | – |
